Assay [1] is described as follows: qHTS assay for small molecule agonists of the p53 signaling pathway (AID 651631; calls by dose curve; also: nearly all actives have a fitted effect of over 15% in size). The gist of the method: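 Quantitative high-throughput format: 4,000 p53RE-bla HCT-116 cells/well, 5 h pre-incubation, 16 h compound exposure at 37 °C, 2 h room-temperature substrate step, fluorescence intensity measured.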
(Quantitative high-throughput screening tests each substance at several concentrations.)

Assay [2] is described as follows: qHTS assay for small molecules that induce genotoxicity in human embryonic kidney cells expressing luciferase-tagged ATAD5 (AID 651632). Also: nearly all actives have a fitted effect of over 15% in size. Also: potency is read from the fitted curve at half-maximal effect. The gist of the method:
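Concentration-response screen for ATAD5 upregulation in HEK293T luciferase reporter cells; 16 hr treatment at 37C, then luminescence after 30 min with Amplite at room temperature.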

Assay [3] is described as follows: qHTS assay for small molecule agonists of the p53 signaling pathway - cell viability (AID 651633; calls by dose curve;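 also: p53RE-bla HCT reporter cells with a stable beta-lactamase p53 reporter; series mostly up to about 83 µM; nearly all actives have a fitted effect of over 30% in size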). The gist of the method:
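p53RE-bla cells were treated with compound for 16 hours at 37 C. Cytotoxicity was then measured as CellTiter-Glo luminescence after 30 min at room temperature.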

A short description of assay [4]: qHTS assay for small molecules that induce genotoxicity in human embryonic kidney cells expressing luciferase-tagged ATAD5 - cell viability (AID 651634; calls by dose curve; also: nearly all actives have a fitted effect of over 25% in size). The gist of the method: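 15.5 hr compound or vehicle exposure of HEK293T cells expressing luciferase-tagged ATAD5 at 37C; live-cell protease activity is read by fluorescence after 30 min of CellTiter-Fluor.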
Assay [5] in a line: qHTS assay for small molecule disruptors of the mitochondrial membrane potential - cell viability (AID 720634; calls by dose curve;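 also: human HepG2 liver cancer cells; series mostly up to about 83 µM; nearly all actives have a fitted effect of over 20% in size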). The gist of the method:
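In this qHTS format, HepG2 cells plated overnight were pinned with compound, incubated 1 hr, and assayed for ATP luminescence with CellTiter-Glo after m-MPI dye addition.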

Assay [6] can be described thus: qHTS assay for small molecule disruptors of the mitochondrial membrane potential (AID 720635). Also: potency is read from the fitted curve at half-maximal effect. The gist of the method: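 HepG2 cells exposed to compound 1 hr at 37C, then Mito-MPS dye 30 min. Ratio read of aggregate (540/590 nm) versus monomer (490/535 nm) fluorescence.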
A short description of assay [7]: qHTS assay to test for compound auto fluorescence at 590 nm (red) in HepG2 cells (AID 720674). The gist of the method:
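Fluorescence at 590 nm emission following 540 nm excitation was recorded from HepG2 wells one hour after compound transfer, with DMSO-only wells as vehicle and Rose Bengal sodium equivalency as the scale.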

Assay [8] is described as follows: qHTS assay to test for compound auto fluorescence at 535 nm (green) in HepG2 cells (AID 720675).
A short description of assay [9]: qHTS assay to test for compound auto fluorescence at 460 nm (blue) in HEK293 cells (AID 720678). The gist of the method: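 HEK293 cells (2,000 per well, medium with 10% dialyzed FBS) attached for 4-5 hr at 37C, then received compound and stood overnight at 37C, 5% CO2. Blue fluorescence was read at Ex/Em 405/460 nm and expressed relative to triamterene.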
Assay [10] in a line: qHTS assay to test for compound auto fluorescence at 590 nm (red) in HEK293 cells (AID 720679). The gist of the method:
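HEK293 cells (2,000/well, medium with 10% dialyzed FBS) attached for 4-5 hr at 37C, received 23 nL compound and were incubated overnight at 37C, 5% CO2. Red fluorescence was then read at 540/590nm Ex/Em, referenced to Rose Bengal sodium.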

A short description of assay [11]: qHTS assay to test for compound auto fluorescence at 535 nm (green) in HEK293 cells (AID 720680).
A short description of assay [12]: qHTS assay to test for compound auto fluorescence at 460 nm (blue) in HEK293 cell free culture (AID 720681). The gist of the method: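 Compounds were added to cell-free DMEM with 10% FBS and fluorescence read directly. The blue channel used 405 nm excitation and 460 nm emission, with triamterene as the reference fluorophore.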
The nature of assay [13]: qHTS assay to test for compound auto fluorescence at 535 nm (green) in HEK293 cell free culture (AID 720682). The gist of the method: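 Measurement is a direct plate read of green fluorescence (485 nm in, 535 nm out) after compound addition to serum-supplemented DMEM lacking cells, with fluorescein used to express intensities.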
Assay [14] in a line: qHTS assay to test for compound auto fluorescence at 590 nm (red) in HEK293 cell free culture (AID 720683). The gist of the method:
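Cell-free wells of DMEM with 10% FBS received compound, and intrinsic fluorescence was read at excitation/emission 540/590 nm. Values expressed as equivalence to Rose Bengal sodium.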

Assay [15] is described as follows: qHTS assay to test for compound auto fluorescence at 590 nm (red) in HepG2 cell free culture (AID 720684). The gist of the method:
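Rose Bengal sodium served as the reference for red signal. Test compounds were dispensed into serum-containing MEM (10% FBS) without cells, and plates were read at 540/590 nm.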

Assay [16] in a line: qHTS assay to test for compound auto fluorescence at 460 nm (blue) in HepG2 cell free culture (AID 720685). The gist of the method:
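Cell-free plates of MEM plus 10% FBS received 23 nL compound or DMSO vehicle; blue-channel (405/460 nm) intensity scored against triamterene as reference fluorophore.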

Assay [17] has as its target Glucocorticoid receptor (Homo sapiens) (UniProt P04150). In words: qHTS assay to identify small molecule agonists of the glucocorticoid receptor (GR) signaling pathway (AID 720691; active = well fitted activation curve with a large enough effect in the signal ratio in the repeat runs, not every such curve was filed as active; the % refers to the signal ratio). The gist of the method:
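Measures GR pathway activation through a GRE-beta-lactamase reporter stably integrated in HeLa cells, with 18 h compound treatment at 37 C and fluorescence detection using a FRET substrate.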

For assay [18] the target is unchanged. In words: qHTS assay to identify small molecule antagonists of the glucocorticoid receptor (GR) signaling pathway (AID 720692; active = well fitted inhibition curve with a large enough effect in the signal ratio in the repeat runs, not every such curve was filed as active; the % refers to the signal ratio). The gist of the method: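 Tox21 10K library screened in concentration-response for blockade of dexamethasone (5 nM final)-induced GRE-bla reporter activity in HeLa cells; 18 h treatment, fluorescence read.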
The nature of assay [19]: qHTS assay to test for compound auto fluorescence at 535 nm (green) in HepG2 cell free culture (AID 720686).
Assay [20] can be described thus: qHTS assay to test for compound auto fluorescence at 460 nm (blue) in HepG2 cells (AID 720687). The gist of the method:
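HepG2 cells in MEM with 10% FBS, attached overnight at 37 C, were exposed to compound or DMSO for 1 hr at 37 C, 5% CO2. Blue fluorescence was read at 405/460 nm, with triamterene as reference fluorophore.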

Unmarked numbers belong to inactive results. Records with an inconclusive call do not appear. Activity calls are given as the source filed them. Unless noted, calls follow the shape of the dose curve; as a rule, active = well fitted curve in the direction sought with a large enough effect in the repeat runs; inconclusive = weak or mixed curves; inactive = no such curve, though single readings can be large; an effect the other way counts as inactive or inconclusive.

Sequence of Glucocorticoid receptor (Homo sapiens) (P04150 whole entry, looked up): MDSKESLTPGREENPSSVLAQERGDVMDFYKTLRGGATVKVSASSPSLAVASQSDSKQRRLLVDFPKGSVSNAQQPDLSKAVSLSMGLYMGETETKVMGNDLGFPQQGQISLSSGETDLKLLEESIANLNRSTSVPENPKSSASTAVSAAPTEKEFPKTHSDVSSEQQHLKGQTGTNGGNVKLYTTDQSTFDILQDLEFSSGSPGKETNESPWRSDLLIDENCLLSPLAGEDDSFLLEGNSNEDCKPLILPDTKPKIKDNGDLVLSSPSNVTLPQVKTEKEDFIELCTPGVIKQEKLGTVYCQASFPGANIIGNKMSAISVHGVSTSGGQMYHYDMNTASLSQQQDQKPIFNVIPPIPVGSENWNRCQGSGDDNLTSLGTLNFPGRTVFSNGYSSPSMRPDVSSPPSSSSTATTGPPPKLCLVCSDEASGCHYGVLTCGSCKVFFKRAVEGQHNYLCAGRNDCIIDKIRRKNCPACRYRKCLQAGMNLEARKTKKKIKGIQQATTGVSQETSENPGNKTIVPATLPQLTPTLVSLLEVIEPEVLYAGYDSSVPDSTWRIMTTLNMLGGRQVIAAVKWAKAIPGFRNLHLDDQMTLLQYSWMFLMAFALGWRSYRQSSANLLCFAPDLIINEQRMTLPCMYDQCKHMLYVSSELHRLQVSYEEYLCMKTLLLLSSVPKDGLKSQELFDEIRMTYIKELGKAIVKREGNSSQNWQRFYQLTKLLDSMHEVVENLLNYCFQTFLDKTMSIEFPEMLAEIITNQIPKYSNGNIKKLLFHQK

As for `O=C1CCCc2ccccc21`, the Potency result in assay [1], in assay [2], in assay [3], in assay [4], in [5] and in assay [6] was “inactive” throughout. The Potency entry in [17] and in assay [18] was “inactive” in each case. The compound was classed as inactive in assay [7], in [8], in [9], in assay [10], in assay [11] and in [12]. Besides, the compound was classed as inactive in assay [13], in assay [14], in assay [15] and in [16].
As to `FC(F)(F)C(Cl)(Cl)Cl`, the Potency entry in assay [1], in assay [2], in [3], in [4], in assay [5] and in assay [6] was “inactive” each time. For the same compound, the compound was called inactive in [7], in [9], in assay [10], in assay [11], in assay [12] and in assay [13]. Moreover, the outcome in assay [14], in [15], in assay [16], in assay [19] and in assay [20] was inactive.
As to `CCN1CC(CCN2CCOCC2)C(c2ccccc2)(c2ccccc2)C1=O` (stereo unspecified), the Potency entry in assay [1], in assay [2], in assay [3], in assay [4], in [5] and in [6] was “inactive” in each case. Besides, the Potency entry in assay [17] and in assay [18] was “inactive” each time. For the same compound, the compound was called inactive in assay [7], in assay [8], in [9], in [10], in assay [11] and in assay [12]. For the same compound, the compound was classed as inactive in [13], in assay [14], in [15], in assay [16], in [19] and in assay [20].
In the case of `NCCC(O)(P(=O)(O)O)P(=O)(O)O`, the Potency result in assay [1], in assay [2], in assay [3], in assay [4], in assay [5] and in assay [6] was “inactive” in each case. Further, the Potency result in assay [17] and in assay [18] was “inactive” in each case. The result in assay [7], in [9], in assay [11], in assay [13], in assay [14] and in assay [15] was inactive. The compound was classed as inactive in assay [16], in [19] and in [20].
For `FC(F)(F)c1ccccc1`, the Potency result in assay [1], in [2], in assay [3], in assay [4], in assay [5] and in [6] was “inactive” each time. Besides, the call in assay [7], in assay [8], in [9], in [10], in assay [11] and in [12] was inactive. Further, the compound was classed as inactive in assay [13], in assay [14], in [15], in assay [16] and in assay [20].
For `CC(C)(C)c1ccc(OC(=O)c2ccccc2O)cc1`, the Potency result in assay [1], in [3], in assay [4], in [5], in assay [17] and in [18] was “inactive” throughout. Besides, the Potency was 21.7 µM (active) in assay [2] and 24.3 µM (active) in assay [6]. Besides, the result in [7], in [8], in assay [9], in assay [10], in assay [11] and in [12] was inactive. The call in assay [13], in assay [15] and in assay [19] was inactive.
